Experiments:
Assay in all cases: log2 ratio of Biotin-Ahx-Ub-VS probe labelling (fragment/DMSO); higher = less target engagement (more negative = stronger competition), active = hit call of the paper (q ≤ 0.05, log2 ratio ≤ -1)
Conditions in all cases: compound concentration: 200 uM; treatment time: 3 h
USP34 = USP34 (UniProt Q70CQ2)
Outline: (§1)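 Global-median-normalised Spectronaut label-free quantities were compared by unpaired t-test, and values are average log2 ratios of fragment over vehicle. Only proteins with ≥2 unique peptides were used. HEK293T lysate (495 µg per sample) was treated in triplicate with fragment at 200 µM or vehicle for 3 h and then with Biotin-Ahx-Ub-VS at 0.5 µM final for 1 h. Labelled DUBs were then NeutrAvidin-enriched, digested with LysC and trypsin, and run by diaPASEF LC-MS/MS.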

USP36 = molecular target: T1, USP36 (UniProt Q9P275)
T1 sequence (whole entry): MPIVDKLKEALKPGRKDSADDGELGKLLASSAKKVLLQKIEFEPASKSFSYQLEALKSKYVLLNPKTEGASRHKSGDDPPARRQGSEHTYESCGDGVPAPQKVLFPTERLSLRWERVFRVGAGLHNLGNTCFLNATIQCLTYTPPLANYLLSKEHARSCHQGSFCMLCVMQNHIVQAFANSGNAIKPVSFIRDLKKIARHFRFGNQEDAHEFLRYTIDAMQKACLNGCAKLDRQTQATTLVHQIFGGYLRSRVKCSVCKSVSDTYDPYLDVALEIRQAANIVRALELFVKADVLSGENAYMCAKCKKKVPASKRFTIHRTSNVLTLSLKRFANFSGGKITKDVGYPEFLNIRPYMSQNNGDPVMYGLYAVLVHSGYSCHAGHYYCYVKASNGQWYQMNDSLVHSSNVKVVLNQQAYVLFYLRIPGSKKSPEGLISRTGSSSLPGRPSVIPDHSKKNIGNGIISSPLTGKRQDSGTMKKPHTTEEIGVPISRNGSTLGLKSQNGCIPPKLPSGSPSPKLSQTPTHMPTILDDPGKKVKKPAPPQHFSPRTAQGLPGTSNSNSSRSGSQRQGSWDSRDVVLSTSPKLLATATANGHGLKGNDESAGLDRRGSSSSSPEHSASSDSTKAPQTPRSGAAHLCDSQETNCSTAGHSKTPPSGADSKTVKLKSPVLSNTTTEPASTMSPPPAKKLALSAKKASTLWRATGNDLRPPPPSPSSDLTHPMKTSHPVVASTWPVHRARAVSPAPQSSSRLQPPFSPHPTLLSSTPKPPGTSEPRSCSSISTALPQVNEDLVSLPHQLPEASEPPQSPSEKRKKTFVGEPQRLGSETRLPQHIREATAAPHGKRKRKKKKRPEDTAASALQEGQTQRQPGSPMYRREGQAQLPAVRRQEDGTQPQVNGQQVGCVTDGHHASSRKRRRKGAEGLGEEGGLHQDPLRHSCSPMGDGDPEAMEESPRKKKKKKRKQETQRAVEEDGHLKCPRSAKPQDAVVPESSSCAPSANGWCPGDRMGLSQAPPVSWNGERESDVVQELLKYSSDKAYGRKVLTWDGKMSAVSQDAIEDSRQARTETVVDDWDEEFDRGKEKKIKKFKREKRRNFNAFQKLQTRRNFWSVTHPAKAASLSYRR
Outline: as §1

USP38 = molecular target: T2, USP38 (UniProt Q8NB14)
T2 sequence (whole entry): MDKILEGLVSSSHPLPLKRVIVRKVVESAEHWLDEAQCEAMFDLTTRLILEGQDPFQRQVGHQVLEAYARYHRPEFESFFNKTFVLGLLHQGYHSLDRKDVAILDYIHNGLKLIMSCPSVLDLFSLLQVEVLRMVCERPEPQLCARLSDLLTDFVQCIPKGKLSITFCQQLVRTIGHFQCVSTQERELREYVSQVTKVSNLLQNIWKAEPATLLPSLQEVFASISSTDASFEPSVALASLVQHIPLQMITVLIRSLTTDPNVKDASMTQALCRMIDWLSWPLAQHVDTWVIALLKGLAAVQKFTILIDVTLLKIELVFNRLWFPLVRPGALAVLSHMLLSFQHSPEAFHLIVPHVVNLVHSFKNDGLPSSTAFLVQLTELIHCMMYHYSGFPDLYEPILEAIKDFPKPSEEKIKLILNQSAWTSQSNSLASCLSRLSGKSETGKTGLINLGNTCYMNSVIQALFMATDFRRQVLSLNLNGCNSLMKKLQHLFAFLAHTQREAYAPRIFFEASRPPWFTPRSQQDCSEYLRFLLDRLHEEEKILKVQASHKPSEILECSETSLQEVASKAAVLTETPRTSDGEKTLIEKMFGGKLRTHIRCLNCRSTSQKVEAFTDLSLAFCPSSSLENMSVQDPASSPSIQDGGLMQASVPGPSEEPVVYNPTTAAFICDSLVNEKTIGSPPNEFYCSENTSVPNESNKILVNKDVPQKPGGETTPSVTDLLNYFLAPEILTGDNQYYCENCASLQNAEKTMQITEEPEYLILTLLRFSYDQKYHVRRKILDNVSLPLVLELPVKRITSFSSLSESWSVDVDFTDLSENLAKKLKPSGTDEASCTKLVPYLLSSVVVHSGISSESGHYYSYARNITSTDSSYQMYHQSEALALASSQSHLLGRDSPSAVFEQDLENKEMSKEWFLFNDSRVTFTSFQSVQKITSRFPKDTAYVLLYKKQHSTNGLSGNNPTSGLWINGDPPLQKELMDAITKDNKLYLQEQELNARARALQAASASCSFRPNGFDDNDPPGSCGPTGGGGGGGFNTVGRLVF
Outline: as §1

USP39 = molecular target: T3, USP39 (UniProt Q53GS9)
T3 sequence (whole entry): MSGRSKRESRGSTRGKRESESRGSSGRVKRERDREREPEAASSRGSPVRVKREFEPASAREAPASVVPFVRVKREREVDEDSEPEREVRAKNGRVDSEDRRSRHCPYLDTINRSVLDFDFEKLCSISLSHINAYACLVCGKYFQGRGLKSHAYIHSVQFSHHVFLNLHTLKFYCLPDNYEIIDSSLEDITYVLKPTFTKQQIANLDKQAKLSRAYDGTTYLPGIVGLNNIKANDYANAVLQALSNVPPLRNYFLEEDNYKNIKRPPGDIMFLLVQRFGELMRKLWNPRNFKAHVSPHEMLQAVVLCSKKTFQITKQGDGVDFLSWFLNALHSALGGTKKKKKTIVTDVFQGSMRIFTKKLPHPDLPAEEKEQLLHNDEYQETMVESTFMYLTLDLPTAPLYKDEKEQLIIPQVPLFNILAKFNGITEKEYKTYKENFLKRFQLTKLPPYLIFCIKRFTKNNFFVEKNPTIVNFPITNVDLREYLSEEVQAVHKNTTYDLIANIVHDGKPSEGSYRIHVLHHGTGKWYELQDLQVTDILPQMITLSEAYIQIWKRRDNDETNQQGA
Outline: as §1

USP4 = molecular target: T4, USP4 (UniProt Q13107)
T4 sequence (whole entry): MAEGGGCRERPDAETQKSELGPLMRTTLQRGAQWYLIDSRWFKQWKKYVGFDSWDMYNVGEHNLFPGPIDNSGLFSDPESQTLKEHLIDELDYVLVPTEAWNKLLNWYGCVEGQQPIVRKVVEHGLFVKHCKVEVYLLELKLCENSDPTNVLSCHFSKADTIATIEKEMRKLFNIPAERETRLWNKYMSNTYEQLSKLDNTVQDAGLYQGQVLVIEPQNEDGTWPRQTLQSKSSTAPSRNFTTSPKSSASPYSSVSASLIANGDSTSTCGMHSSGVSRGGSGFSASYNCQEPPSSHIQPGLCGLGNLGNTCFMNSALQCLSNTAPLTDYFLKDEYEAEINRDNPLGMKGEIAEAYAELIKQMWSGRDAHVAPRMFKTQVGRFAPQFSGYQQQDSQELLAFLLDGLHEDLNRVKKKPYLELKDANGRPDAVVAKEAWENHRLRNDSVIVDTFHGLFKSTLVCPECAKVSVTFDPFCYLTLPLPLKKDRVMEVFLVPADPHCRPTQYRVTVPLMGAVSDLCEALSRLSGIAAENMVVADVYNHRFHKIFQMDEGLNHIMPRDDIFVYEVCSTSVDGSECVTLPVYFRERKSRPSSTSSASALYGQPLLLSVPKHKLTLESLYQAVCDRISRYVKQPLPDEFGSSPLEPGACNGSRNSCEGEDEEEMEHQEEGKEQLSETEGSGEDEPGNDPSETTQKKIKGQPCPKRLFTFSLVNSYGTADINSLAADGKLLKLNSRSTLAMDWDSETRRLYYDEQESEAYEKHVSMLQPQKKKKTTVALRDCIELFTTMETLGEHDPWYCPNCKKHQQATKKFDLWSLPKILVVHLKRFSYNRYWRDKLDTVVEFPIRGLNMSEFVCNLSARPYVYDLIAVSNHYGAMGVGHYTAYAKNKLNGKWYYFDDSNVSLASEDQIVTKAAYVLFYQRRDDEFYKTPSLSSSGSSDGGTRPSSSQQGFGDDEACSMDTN
Outline: as §1

Measured: log2 ratio of Biotin-Ahx-Ub-VS probe labelling

Chain of USP34 (Q70CQ2 whole entry, the tested form may be a part): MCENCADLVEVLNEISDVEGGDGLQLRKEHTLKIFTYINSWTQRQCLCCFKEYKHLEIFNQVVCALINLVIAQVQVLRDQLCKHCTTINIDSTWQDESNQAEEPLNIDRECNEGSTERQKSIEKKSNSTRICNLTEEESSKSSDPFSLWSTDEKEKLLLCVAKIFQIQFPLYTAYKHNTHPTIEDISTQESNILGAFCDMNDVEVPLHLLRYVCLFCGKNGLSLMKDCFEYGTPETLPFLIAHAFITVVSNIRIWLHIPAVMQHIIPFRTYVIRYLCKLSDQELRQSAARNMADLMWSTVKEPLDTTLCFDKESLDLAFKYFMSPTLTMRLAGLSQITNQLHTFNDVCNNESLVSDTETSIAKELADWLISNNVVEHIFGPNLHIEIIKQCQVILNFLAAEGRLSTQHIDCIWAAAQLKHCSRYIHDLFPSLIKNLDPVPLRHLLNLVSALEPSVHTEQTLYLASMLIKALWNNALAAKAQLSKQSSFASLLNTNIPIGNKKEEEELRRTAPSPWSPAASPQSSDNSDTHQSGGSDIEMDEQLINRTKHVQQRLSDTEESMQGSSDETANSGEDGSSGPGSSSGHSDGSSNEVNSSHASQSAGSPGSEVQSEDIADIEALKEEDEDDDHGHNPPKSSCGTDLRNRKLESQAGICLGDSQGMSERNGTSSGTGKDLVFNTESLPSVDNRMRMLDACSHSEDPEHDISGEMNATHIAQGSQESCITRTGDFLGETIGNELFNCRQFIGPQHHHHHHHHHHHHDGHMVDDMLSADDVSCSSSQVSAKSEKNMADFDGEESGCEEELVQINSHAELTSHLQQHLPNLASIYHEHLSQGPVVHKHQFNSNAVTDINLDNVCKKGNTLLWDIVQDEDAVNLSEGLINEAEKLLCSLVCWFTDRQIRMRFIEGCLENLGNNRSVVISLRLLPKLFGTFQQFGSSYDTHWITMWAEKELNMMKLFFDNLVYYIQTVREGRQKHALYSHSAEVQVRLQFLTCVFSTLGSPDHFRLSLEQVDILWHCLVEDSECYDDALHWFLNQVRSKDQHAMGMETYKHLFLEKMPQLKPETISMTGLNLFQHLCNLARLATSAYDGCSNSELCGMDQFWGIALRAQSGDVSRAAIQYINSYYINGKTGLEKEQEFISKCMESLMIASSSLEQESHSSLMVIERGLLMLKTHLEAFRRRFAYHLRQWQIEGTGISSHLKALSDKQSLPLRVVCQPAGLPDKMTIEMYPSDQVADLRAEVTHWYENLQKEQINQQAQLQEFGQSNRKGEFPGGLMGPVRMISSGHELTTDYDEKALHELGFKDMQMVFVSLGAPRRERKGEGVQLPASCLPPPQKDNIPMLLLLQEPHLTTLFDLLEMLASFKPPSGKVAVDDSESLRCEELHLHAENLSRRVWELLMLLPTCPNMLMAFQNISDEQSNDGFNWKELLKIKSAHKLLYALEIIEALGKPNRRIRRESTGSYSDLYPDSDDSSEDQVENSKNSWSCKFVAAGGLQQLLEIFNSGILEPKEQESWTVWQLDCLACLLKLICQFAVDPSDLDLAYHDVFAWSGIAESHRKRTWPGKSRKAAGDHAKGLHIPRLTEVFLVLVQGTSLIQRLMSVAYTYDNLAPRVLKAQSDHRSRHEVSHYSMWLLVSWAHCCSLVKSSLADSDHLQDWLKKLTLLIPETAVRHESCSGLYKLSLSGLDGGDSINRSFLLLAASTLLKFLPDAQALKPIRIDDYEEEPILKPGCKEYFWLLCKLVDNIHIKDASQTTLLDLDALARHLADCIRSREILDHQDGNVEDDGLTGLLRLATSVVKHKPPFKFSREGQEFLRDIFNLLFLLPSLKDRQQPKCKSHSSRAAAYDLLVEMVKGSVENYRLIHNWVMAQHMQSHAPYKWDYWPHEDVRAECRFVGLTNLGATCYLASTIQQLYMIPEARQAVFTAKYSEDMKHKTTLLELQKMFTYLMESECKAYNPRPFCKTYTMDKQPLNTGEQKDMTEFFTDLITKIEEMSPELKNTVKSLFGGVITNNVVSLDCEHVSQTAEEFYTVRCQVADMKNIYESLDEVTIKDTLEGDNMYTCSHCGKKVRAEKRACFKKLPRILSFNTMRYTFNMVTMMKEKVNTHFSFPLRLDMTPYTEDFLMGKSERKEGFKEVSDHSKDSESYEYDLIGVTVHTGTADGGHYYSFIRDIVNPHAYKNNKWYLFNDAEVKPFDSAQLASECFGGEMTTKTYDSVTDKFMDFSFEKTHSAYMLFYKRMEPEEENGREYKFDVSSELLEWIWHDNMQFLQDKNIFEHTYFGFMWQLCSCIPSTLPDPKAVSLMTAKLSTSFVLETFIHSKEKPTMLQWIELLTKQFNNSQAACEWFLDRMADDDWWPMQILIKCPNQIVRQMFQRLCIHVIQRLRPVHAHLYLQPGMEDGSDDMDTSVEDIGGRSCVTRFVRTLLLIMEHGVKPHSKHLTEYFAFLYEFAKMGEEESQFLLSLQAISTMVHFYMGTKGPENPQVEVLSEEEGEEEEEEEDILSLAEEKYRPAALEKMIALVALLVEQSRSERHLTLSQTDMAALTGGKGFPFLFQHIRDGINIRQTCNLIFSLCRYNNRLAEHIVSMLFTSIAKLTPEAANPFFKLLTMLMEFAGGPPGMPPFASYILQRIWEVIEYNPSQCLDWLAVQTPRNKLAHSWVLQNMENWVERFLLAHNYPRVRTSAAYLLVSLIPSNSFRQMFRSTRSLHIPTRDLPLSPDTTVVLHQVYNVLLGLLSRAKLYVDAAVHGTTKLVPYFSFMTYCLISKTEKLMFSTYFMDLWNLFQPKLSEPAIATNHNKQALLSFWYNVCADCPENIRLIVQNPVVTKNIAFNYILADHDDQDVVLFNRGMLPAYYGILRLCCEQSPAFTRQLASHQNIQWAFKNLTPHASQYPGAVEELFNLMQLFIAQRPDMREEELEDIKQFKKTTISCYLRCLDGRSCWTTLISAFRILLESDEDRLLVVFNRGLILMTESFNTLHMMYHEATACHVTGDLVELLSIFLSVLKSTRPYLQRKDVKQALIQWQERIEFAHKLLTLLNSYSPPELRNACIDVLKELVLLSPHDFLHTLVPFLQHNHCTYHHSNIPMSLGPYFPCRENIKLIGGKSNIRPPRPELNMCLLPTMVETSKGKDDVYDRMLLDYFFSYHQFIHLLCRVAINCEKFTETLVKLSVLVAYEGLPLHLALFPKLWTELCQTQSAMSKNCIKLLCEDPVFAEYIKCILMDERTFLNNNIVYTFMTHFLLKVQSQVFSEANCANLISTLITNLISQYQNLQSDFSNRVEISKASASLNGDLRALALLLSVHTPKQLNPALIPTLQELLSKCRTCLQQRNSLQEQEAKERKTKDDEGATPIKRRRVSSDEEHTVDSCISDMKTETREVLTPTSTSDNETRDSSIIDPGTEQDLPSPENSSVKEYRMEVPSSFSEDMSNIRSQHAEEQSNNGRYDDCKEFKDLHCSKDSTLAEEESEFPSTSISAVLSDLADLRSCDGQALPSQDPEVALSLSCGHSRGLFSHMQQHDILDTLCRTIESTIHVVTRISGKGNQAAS

O=C(CCl)NCC1(c2ccccc2)CC1
inactive: USP34 -0.227 | USP36 -0.0695 | USP38 0.127 | USP39 -0.168 | USP4 -0.0752
